In all, about 2,100 compounds went through this assay and about 320 (15%) were called active. Another 52% or so got no clear call; they are omitted. The call rests on the fitted dose curve; in most records, active means well fitted cell-killing curve with a large enough effect; inconclusive means small, poorly fitted or top-dose-only effect, or effect the other way; inactive means flat fitted curve, though single readings scatter. Some of the results follow. Entries that show only a call come without a potency.
Potency means the concentration at half of the fitted maximal effect.

A short description of this assay: Viability Counterscreen for CMV-Luciferase Assay of Inhibitors of ATXN expression. Further: nearly all actives have a fitted effect of over 55% in size. The conditions noted are these: HEK-293 CMV-luciferase cells viability, protease fluorescence, 24 h. In a few lines: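 Luminescence read-out: SteadyGlo added, 5 min RT, measured in CMV-luciferase HEK-293 cells after 24 hr compound treatment (several concentrations). Viability counterscreen: 25 uM Gly-Phe-7-amino-4-trifluoromethylcoumarin, 30 min at 37 degree C, fluorescence ex 405/em 540 nm.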
For `Cc1cccc(CN2C(=O)/C(=C\c3ccc(C(=O)NCCN4CCOCC4)cc3)Sc3ccccc32)c1`, the Potency entry is “inactive”.

On to `COc1cccc(NC(=O)/C=C/c2ccc(S(=O)(=O)N3CCOCC3)cc2)c1`, for which the Potency entry is “inactive”. For `O=C(c1ccc(Cn2c(=S)[nH]c3ccccc3c2=O)cc1)N1CCN(c2ccccn2)CC1` the value was “inactive”; for `Cc1cc(C)c(C)c(OC(=O)c2sc(Cl)nc2C)c1`, 20 µM (active). With `COc1cccc(-c2nn(C)c3sc(C(=O)NCCCN(C)Cc4ccccc4)cc23)c1`, the Potency entry is “inactive”. As for `Cc1c(N/N=C(\C#N)C(=O)c2ccccc2)c(=O)n(-c2ccccc2)n1C`, the Potency was 11.2 µM (active). Turning to `Cc1ccc(/C=C2\SC(=S)N(CCCC(=O)Nc3ccc(O)cc3)C2=O)cc1`, the Potency entry was “inactive”. For `Cc1csc2c(N3CCN(C(=O)Nc4ccc(Cl)c(Cl)c4)CC3)ncnc12`, the Potency result was “inactive”. On to `CC1(C(=O)NCc2ccco2)CCN1C(=O)C1(c2ccccc2)CC1` (stereo not drawn), for which the Potency entry was “inactive”. For `Cc1cccc(OCCSc2nc3ncnc(N)c3[nH]2)c1` the value was “inactive”; for `Cn1cccc1/C=N/N1CCN(Cc2ccccc2Cl)CC1`, “inactive”; for `COc1cccc(/C=N/n2c(N)c(S(=O)(=O)c3cccs3)c3nc4ccccc4nc32)c1OC`, 14.1 µM (active). For `CN(C)C(=O)c1cccc(-c2cnc3c(NC=O)cc(-c4ccc(F)cc4)cn23)c1` the value was “inactive”. For `O=C(N/N=C/c1cc([N+](=O)[O-])ccc1O)c1cc(-c2ccccc2)nc2ccccc12`, the Potency is 2.51 µM (active). For `S=C(Nc1cc(Cl)ccc1Oc1ccccc1)N1CCN(c2ccccn2)CC1` the value was 25.1 µM (active); for `Cc1cc(C)c(C(=O)/C=C/c2ccc(C(C)C)cc2)c(=O)[nH]1`, 17.8 µM (active); for `C/C(=N\NC(=O)CSCc1ccc([N+](=O)[O-])cc1)c1ccccc1O`, “inactive”. For `O=C(Nc1ccc(N2CCOCC2)c(Cl)c1)c1c(F)c(F)c(F)c(F)c1F` the value was “inactive”; for `CC(C)CC(NC(=O)c1ccc(Cl)cc1)C(=O)OCC(=O)c1ccc2c(c1)NC(=O)CO2` (stereo not drawn), 14.1 µM (active); for `CCCCNCCCOc1cccc(Cl)c1Cl`, “inactive”. The entry for `CCc1nc2c(OCc3ccc(Cl)cc3Cl)cccn2c1N(C=O)Cc1ccc(OC)cc1` is “inactive”; for `CCN(CC)C(=O)C1=C(C)N(CCC2=CCCCC2)C(=O)C(CC(=O)NC(c2ccccc2)c2ccccc2)C1` (stereo not drawn) it is “inactive”.

`COc1cccc(C2CC(c3c(-c4ccccc4)c4cc(Cl)ccc4[nH]c3=O)=NN2S(C)(=O)=O)c1OC` (stereo not drawn): the Potency result was “inactive”.

On to `CCc1cc(-c2nnn(CCC3COCCO3)c2CC)ccc1-c1cn(CCc2c[nH]c3ccccc23)nn1` (stereo not drawn), for which the Potency result is “inactive”. For `COc1cccc(C(=O)Oc2c(CN3CCOCC3)cc(Cl)c3cccnc23)c1` the value was “inactive”; for `COc1cc(CNCc2ccncc2)cc(Br)c1OCc1ccccc1F`, “inactive”; for `CCCC(=O)Nc1c(C(=O)OCC)[nH]c2ccccc12`, “inactive”. The entry for `COc1ccc(O)c(/C=N/NC(=O)CCC(=O)Nc2cccc(C)c2)c1` is “inactive”; for `CCOC(=O)c1c(NC(=O)CSc2nnnn2-c2ccccc2)sc2c1CC(C)(C)NC2(C)C` it is “inactive”; for `COC(=O)[C@H]1C[C@H](OC(=O)NC2CC2)[C@@]2(O)CN(S(=O)(=O)c3ccc(C)cc3)CC2[C@H]1C(=O)OC` (stereo partly drawn) it is “inactive”. The figure for `O=C(NNC(=O)c1cnccn1)c1ccc(Cl)c(Cl)c1` is 22.4 µM (active); for `Cn1c(=O)c(C#N)c(-c2ccc(F)cc2)c2cc(C(=O)c3cc(Cl)cc(Cl)c3O)cnc21` it is “inactive”; for `NNC(=O)/C(=N/Nc1ccccc1)S(=O)(=O)c1ccc(Cl)cc1` it is 10 µM (active). In the case of `O=c1c2ccccc2sc2c(CO)ccc(NCCN3CCCCC3)c12`, the Potency is 25.1 µM (active). Turning to `C=CCNc1oc(-c2ccc(Cl)cc2)nc1C#N`, the Potency result was “inactive”. For `O=C1/C(=C\c2cc(Cl)c(O)c(Cl)c2)SC(=S)N1Cc1ccccc1`, the Potency result was “inactive”. The entry for `Cc1cc(C2=NNC(=NC3CC3)SC2)c(C)n1-c1ccccc1F` is “inactive”; for `Cc1ccc2[nH]c(O)c(N=NC(=O)C3CC3c3ccccc3)c2c1Br` (stereo not drawn) it is “inactive”; for `Cc1cccc(/C=N/NC(=O)c2c(-c3ccccc3)noc2C)c1O` it is “inactive”. For `CCCC(=O)NC(c1ccc(OC)cc1)c1c(O)ccc2ccccc12` (stereo not drawn) the value was 10 µM (active); for `Cn1c(=O)c2c(nc(SCCN3CCOCC3)n2Cc2cccc3ccccc23)n(C)c1=O`, “inactive”.

With `O=C(C1CCC(CNS(=O)(=O)c2cccs2)CC1)N1CCN(c2ccc(F)cc2)CC1` (stereo not drawn), the Potency entry is “inactive”. The figure for `C=CCc1cccc(/C=N/NC(=O)CCCNc2ccc(C)cc2)c1O` is 20 µM (active); for `CCN1CC2=C(OC(N)=C(C#N)C2c2cccs2)/C(=C\c2cccs2)C1` (stereo not drawn) it is “inactive”. The entry for `O=C(CSc1nnnn1-c1ccccc1)Nc1nsc(-c2ccccc2)n1` is “inactive”; for `CC(C)(C)c1ccc(NC(=O)N2CCCN(c3c(Cl)cncc3Cl)CC2)cc1` it is “inactive”. As for `CC(C)C(=O)NC(c1ccccc1)c1cc([N+](=O)[O-])c2cccnc2c1O` (stereo not drawn), the Potency is 20 µM (active). For `Cc1noc2ncnc(N3CCN(c4cccc(Cl)c4)CC3)c12` the value was “inactive”; for `Cc1cc(C)n(CC(O)Cn2c3ccc(Cl)cc3c3cc(Cl)ccc32)c(=O)n1` (stereo not drawn), “inactive”; for `Cc1onc(-c2c(F)cccc2Cl)c1C(=O)Nc1nnc(C(F)(F)F)s1`, “inactive”. The entry for `COC(=O)N/N=C/c1cn(CC(C)COc2ccccc2)c2ccccc12` (stereo not drawn) is “inactive”; for `O=C(C(Br)=Cc1ccccc1)c1ccccc1` it is 7.94 µM (active); for `CCCOCc1ccc(O)c2ncccc12` it is “inactive”. For `COc1ccc(CNCCC(c2ccc(OC(C)C)cc2)c2ccccc2OC)cc1` (stereo not drawn) the value was “inactive”; for `Clc1ccc(SCc2cc(N3CCOCC3)nc(-c3ccccn3)n2)cc1`, 17.8 µM (active); for `O=c1ccc2ccccc2c2ccccc12`, 10 µM (active).

In the case of `COc1cc(C)c(C(=O)CC(=O)c2c(C)cc(OC)cc2C)c(C)c1`, the Potency entry was “inactive”. On to `O=C(CNC(=O)c1ccccc1Br)N/N=C/c1cc(Br)ccc1O`, for which the Potency entry was “inactive”. The entry for `CC(C)(C)c1ccc(Oc2ccc(N)cc2)cc1` is “inactive”. For `NC(=O)c1cc([N+](=O)[O-])ccc1NCc1ccc(N)cc1`, the Potency is 22.4 µM (active).

`NS(=O)(=O)c1ccc(Nc2nc(-c3ccc(F)cc3)cs2)cc1`: the Potency entry was “inactive”. Take `CCOC(=O)C1=CCN(S(=O)(=O)c2ccc(C)cc2)C1c1cccc(Cl)c1` (stereo not drawn): the Potency entry is “inactive”. Regarding `Cc1onc(-c2ccccc2)c1C(=O)Nc1ccc(S(=O)(=O)NC(C)(C)C)cc1`, the Potency entry was “inactive”.
